PubChem BioAssay AID1851 (National Center for Advancing Translational Sciences (NCATS), 2009)
About 5,800 (36%) of roughly 16,000 compounds were called active. About 23% were inconclusive and are not listed. Calls come from the whole dose curve; as a rule, active = well fitted curve in the direction sought with a large enough effect; inconclusive = small, poorly fitted or top-dose-only effect, or effect the other way; inactive = no such curve, though single readings can be large or run the other way. Some of the results follow.

Target: Cytochrome P450 2C19 (Homo sapiens) (UniProt P33261)
Sequence (P33261 whole entry, looked up): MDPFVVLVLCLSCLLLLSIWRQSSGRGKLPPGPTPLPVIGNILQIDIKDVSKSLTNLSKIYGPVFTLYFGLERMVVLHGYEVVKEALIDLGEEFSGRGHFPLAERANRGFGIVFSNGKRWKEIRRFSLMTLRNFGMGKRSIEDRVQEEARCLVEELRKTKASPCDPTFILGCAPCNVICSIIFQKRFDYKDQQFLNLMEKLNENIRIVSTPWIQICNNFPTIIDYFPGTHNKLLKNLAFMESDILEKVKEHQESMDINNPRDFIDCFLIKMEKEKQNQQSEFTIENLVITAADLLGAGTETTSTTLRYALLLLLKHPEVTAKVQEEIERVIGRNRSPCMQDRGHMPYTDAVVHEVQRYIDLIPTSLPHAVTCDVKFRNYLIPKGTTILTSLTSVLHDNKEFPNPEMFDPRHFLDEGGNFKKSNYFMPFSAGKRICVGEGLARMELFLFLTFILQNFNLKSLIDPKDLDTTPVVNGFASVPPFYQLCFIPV
Assay: Cytochrome panel assay with activity outcomes
Conditions: recombinant CYP, pro-luciferin dealkylation, luminescence, p450-cyp2c19; series mostly up to 57.1 µM; activity, negative = inhibition: at the top concentration
% is set by controls: 0 for no effect and ±100 for the full control effect.

AC50, active:
Clc1ccccc1-c1cc(NCc2ccccc2)ncn1 7.94 µM
O=C(c1ccccc1)c1nc2ccccc2n(CCCn2c(=O)c(C(=O)c3ccccc3)nc3ccccc32)c1=O 1 µM
O=C(c1cc2sccc2n1Cc1ccccc1)N1CCN(c2nc3ccccc3s2)CC1 2.24 µM
CCOC(=O)C1=C(CSc2nc3ccccc3s2)NC(=O)NC1c1cc(C)ccc1C (configuration not stated) 7.94 µM
Cc1cc(C)n(Cc2ccc(NC(=O)c3ccc(COc4ccccc4Br)cc3)cc2)n1 3.98 µM
COc1ccc(C(=O)N2CCC[C@@]3(CCN(c4cccc(-c5ccccc5)c4)C3)C2)cc1 7.94 µM
CCOc1ccc2[nH]c(=O)c(CN(CCc3ccccc3)C(=O)N3CCOCC3)cc2c1 11.2 µM
Cc1ccc(OCCCN2C(=O)C(=O)c3cccc(C)c32)cc1 3.98 µM
CCOC(=O)/C(C#N)=C1/SC(CC)C(=O)N1c1ccc(Br)cc1 (configuration not stated) 1.58 µM
CC(C)OCCCn1c(=S)[nH]c2ncccc2c1=O 14.1 µM
COCCNC(=O)COC(=O)/C=C/c1cnc2ccccc2n1 22.4 µM
O=C1C=C(Nc2ccc(Cl)cc2)CC(c2ccc(Cl)cc2)C1 (configuration not stated) 1.58 µM
Cn1c(/C=C/c2ccc([N+](=O)[O-])o2)nc2ccccc2c1=O 14.1 µM

activity, negative = inhibition, inactive:
COc1ccc(COC(=O)N/N=C2/C[C@@H](O)[C@@H](O)[C@@H]3[C@@H]4C(=O)N([C@@H](C)c5ccccc5)C(=O)[C@H]4CC[C@@H]23)cc1 -25.8% [at 11.4 µM]
Cn1c(=O)[nH]c(=O)c2c1nc(NCCCO)n2CCCc1ccccc1 -38.3%
N#Cc1ccc(OC(=O)c2ccc(N=C(N)N)cc2)cc1 14.4% [at 11.4 µM]
Cn1c(=O)[nH]c(=O)c2c1nc(CN1CCOCC1)n2Cc1ccccc1 -14.7%
O=C(O)[C@H](/C=C\c1ccccc1)c1ccccc1 -22.1% [at 11.4 µM]
CCOC(=O)Nc1ccc2c(c1)N(C(=O)CCN1CCOCC1)c1ccccc1S2 -79.9% [at 25.6 µM]
N[C@@H](Cc1c[nH]c2ccc([N+](=O)[O-])cc12)C(=O)O 34.9% [at 11.4 µM]
CCc1cc2c(nc1CC)CCN(CC/C(C)=N/OC[C@@H](O)COCc1ccco1)C2 -17.2% [at 11.4 µM]
CN(C)c1ccc(-c2noc(C3CCN(S(=O)(=O)c4cccc(C(=O)O)c4)CC3)n2)cc1 -27.6%
COc1ccccc1CN1CC[C@@]2(CCCN(C(=O)c3c(C)noc3C)C2)C1 -31.8%
CCOC(=O)/C(C#N)=C1/C=CN(C)C=N1 10.6%
Cn1c(=O)c2[nH]c(SCc3ccccn3)nc2n(C)c1=S 29.1% [at 11.4 µM]
CC(C)(C)CC(C)(C)c1cc(O)c(O)c(CN2CCCCC2)c1 -5.03% [at 11.4 µM]
O=C1O[C@H](CN2CCOCC2)CN1/N=C\c1ccc([N+](=O)[O-])o1 8.96% [at 25.6 µM]
